# Columns and labels:
# Test in all cases: DAPPL (digital affinity profiling via proximity ligation, sequencing); 10 mM Tris-HCl pH 7.5, 50 mM NaCl, 1 mM DTT, 4% glycerol, room temperature, 30 min; GST-TFs on glutathione beads, 16-mer random dsDNA library, 0.1% formaldehyde crosslink after washing; high values mean tight binding
# [1] = biological target: T1, FEV (Homo sapiens, UniProt Q99581 1-238); conditions: protein: recombinant; tags: N-terminal GST; dsDNA, one strand shown
# T1 sequence: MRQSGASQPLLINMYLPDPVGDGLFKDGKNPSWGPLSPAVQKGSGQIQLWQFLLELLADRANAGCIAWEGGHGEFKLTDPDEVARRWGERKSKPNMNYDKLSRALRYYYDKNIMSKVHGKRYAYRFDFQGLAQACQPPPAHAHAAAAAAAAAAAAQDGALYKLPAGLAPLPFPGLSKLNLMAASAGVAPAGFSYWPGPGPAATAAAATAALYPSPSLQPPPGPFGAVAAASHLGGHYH
# Summary of the method: (§1)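 Binding signal is given per hexamer as its read frequency for a factor divided by its frequency in the tag-only sample. GST-fused human transcription factors were expressed in yeast, captured on glutathione beads, barcoded with DNA and pooled with that sample, then incubated with 200 nmole of a 16-mer random double-stranded DNA library in Tris/NaCl/DTT/glycerol buffer for 30 min at room temperature. The pools were then washed, crosslinked, proximity-ligated, amplified by PCR and sequenced on an Illumina NextSeq500.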
# [2] = biological target: ETV5 (Homo sapiens, UniProt P41161 1-510); conditions: protein: recombinant; tags: N-terminal GST; dsDNA, one strand shown
# ETV5, sequence (P41161 whole entry): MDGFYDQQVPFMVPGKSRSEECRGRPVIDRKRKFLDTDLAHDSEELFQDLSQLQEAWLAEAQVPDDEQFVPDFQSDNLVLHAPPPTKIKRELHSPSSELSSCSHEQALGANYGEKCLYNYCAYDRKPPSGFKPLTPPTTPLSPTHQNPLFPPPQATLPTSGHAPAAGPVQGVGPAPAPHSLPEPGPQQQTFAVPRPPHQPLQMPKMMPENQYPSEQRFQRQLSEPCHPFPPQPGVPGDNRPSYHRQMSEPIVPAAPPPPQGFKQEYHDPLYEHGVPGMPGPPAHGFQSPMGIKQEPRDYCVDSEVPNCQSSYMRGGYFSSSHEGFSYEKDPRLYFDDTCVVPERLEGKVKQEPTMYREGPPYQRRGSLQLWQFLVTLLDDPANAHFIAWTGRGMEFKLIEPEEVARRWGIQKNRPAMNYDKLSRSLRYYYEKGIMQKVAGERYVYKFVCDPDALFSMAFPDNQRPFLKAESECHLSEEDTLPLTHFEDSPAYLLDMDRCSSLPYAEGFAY
# Summary of the method: as §1
# [3] = biological target: HSF1 (Homo sapiens, UniProt Q00613 1-529); conditions: protein: recombinant; tags: N-terminal GST; chain copies: 3; dsDNA, one strand shown
# HSF1, sequence (Q00613 whole entry): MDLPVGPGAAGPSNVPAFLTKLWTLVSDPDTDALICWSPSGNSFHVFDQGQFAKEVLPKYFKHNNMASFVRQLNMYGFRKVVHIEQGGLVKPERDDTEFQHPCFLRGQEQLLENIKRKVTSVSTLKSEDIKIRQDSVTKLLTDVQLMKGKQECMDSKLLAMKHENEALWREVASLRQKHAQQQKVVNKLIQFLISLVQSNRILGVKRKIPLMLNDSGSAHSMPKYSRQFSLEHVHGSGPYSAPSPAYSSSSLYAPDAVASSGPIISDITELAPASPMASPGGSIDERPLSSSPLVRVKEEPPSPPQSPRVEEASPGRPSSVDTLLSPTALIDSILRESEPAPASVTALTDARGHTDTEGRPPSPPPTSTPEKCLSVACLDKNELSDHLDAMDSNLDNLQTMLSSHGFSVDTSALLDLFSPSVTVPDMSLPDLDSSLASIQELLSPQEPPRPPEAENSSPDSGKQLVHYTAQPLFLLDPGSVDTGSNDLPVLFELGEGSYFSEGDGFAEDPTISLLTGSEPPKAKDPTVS
# Summary of the method: as §1
# [4] = biological target: T2, SPIC (Homo sapiens, UniProt Q8N5J4 1-248); conditions: protein: recombinant; tags: N-terminal GST; dsDNA, one strand shown
# T2 sequence: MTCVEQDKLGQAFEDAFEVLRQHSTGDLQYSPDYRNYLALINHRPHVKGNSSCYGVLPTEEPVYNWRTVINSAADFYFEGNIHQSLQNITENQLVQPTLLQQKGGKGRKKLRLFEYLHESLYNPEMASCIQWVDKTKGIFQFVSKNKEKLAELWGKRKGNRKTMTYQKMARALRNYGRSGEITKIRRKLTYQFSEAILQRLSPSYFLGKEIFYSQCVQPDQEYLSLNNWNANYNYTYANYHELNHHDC
# Summary of the method: as §1
# [5] = biological target: ELF4 (Homo sapiens, UniProt Q99607 1-663); conditions: protein: recombinant; tags: N-terminal GST; dsDNA, one strand shown
# ELF4, sequence (Q99607 whole entry): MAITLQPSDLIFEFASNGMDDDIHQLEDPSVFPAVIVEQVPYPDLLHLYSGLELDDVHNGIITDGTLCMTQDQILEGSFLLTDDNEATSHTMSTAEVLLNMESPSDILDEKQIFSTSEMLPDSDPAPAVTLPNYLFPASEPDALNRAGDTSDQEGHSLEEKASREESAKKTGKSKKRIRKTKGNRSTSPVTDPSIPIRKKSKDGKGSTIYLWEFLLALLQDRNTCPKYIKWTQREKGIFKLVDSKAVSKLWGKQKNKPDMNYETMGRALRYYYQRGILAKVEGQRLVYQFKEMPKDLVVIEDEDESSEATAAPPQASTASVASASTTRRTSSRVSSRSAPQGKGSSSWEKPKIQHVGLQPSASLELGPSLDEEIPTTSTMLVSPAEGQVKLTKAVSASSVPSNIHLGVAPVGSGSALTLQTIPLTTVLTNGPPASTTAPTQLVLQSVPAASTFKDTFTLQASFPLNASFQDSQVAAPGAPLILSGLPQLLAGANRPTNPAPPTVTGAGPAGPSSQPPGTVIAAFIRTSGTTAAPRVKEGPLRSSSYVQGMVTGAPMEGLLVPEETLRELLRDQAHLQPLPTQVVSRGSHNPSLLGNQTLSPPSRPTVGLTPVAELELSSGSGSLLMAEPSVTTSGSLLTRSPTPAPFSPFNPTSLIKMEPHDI
# Summary of the method: as §1
# [6] = biological target: T3, ELK4 (Homo sapiens, UniProt P28324-2 1-405); conditions: protein: recombinant; tags: N-terminal GST; dsDNA, one strand shown
# T3 sequence: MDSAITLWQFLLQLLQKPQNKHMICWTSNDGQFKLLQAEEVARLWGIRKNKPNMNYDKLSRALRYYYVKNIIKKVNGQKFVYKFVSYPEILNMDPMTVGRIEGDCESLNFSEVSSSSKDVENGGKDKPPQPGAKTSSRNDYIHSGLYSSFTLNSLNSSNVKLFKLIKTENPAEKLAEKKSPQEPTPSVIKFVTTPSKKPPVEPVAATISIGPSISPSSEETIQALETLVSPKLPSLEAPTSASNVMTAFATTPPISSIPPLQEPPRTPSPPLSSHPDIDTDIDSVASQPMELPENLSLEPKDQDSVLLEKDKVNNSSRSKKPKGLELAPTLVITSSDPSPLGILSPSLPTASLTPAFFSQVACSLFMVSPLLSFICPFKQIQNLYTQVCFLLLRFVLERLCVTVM
# Summary of the method: as §1
# [7] = biological target: T4, ETV2 (Homo sapiens, UniProt O00321 1-342); conditions: protein: recombinant; tags: N-terminal GST; dsDNA, one strand shown
# T4 sequence: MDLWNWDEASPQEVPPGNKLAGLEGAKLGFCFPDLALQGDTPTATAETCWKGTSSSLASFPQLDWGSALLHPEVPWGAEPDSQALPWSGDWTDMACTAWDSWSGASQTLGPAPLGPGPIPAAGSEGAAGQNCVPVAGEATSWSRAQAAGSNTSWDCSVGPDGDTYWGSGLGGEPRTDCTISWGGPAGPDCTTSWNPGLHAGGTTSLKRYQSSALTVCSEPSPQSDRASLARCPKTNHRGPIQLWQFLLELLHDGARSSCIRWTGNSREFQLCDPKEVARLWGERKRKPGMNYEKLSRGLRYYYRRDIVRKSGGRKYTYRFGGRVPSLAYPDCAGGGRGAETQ
# Summary of the method: as §1
# [8] = biological target: T5, ELF3 (Homo sapiens, UniProt P78545 1-371); conditions: protein: recombinant; tags: N-terminal GST; dsDNA, one strand shown
# T5 sequence: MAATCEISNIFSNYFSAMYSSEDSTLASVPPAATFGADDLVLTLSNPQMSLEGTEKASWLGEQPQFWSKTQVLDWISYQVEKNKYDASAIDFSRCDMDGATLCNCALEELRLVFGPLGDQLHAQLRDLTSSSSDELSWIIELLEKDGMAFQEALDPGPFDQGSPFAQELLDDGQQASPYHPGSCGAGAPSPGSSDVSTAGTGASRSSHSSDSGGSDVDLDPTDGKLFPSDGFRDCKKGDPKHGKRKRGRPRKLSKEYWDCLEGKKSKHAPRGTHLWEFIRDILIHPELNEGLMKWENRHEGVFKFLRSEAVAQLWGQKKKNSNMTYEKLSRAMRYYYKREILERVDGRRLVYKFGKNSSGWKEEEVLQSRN
# Summary of the method: as §1
# [9] = biological target: CRX (Homo sapiens, UniProt O43186 1-299); conditions: protein: recombinant; tags: N-terminal GST; dsDNA, one strand shown
# CRX, sequence (O43186 whole entry): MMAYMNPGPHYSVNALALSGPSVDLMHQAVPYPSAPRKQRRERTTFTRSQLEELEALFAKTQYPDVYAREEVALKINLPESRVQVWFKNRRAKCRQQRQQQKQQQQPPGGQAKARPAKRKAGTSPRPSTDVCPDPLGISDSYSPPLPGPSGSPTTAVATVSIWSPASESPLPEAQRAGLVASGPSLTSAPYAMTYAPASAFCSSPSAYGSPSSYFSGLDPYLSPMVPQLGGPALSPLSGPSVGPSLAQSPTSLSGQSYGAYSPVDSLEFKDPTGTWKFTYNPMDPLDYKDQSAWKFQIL
# Summary of the method: as §1
# [10] = biological target: ETV1 (Homo sapiens, UniProt P50549 1-477); conditions: protein: recombinant; tags: N-terminal GST; dsDNA, one strand shown
# ETV1, sequence (P50549 whole entry): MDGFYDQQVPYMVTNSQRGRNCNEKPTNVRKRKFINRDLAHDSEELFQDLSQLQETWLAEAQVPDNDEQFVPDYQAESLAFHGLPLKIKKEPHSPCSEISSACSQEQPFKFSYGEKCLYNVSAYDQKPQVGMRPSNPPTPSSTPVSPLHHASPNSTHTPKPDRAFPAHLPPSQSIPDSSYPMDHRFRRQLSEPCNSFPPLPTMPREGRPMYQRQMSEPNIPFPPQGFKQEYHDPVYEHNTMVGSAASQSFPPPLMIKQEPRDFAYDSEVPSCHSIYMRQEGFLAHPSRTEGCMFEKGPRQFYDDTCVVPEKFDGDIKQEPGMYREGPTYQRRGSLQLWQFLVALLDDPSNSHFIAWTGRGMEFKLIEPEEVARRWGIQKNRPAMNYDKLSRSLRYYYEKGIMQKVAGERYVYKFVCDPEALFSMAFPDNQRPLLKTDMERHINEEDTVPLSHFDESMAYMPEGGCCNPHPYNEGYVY
# Summary of the method: as §1
# [11] = biological target: T6, ERF (Homo sapiens, UniProt P50548 1-548); conditions: protein: recombinant; tags: N-terminal GST; dsDNA, one strand shown
# T6 sequence: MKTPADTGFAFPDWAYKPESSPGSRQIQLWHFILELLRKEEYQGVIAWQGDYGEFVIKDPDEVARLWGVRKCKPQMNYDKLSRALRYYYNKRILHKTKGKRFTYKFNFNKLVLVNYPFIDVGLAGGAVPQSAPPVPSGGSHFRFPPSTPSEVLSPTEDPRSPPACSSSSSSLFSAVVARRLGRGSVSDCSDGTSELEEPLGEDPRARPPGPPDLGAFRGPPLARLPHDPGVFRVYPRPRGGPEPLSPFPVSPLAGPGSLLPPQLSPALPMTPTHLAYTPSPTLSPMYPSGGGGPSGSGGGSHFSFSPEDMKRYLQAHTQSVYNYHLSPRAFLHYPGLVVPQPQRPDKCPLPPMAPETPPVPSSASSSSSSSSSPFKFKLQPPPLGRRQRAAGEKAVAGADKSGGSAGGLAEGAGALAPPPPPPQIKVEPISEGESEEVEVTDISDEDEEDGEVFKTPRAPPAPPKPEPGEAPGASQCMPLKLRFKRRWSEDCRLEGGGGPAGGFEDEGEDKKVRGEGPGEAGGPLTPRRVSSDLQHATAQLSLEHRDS
# Summary of the method: as §1
# [12] = biological target: T7, ETV3L (Homo sapiens, UniProt Q6ZN32 1-361); conditions: protein: recombinant; tags: N-terminal GST; dsDNA, one strand shown
# T7 sequence: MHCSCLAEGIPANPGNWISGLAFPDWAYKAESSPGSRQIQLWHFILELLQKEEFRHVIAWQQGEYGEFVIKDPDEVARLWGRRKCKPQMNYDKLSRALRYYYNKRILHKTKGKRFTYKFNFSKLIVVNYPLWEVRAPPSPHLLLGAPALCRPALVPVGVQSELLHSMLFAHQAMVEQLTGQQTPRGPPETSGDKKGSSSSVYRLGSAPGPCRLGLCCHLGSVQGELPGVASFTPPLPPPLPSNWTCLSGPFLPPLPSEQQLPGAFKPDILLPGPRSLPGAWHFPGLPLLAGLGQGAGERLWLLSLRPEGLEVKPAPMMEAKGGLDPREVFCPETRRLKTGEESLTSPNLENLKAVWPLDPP
# Summary of the method: as §1
# [13] = biological target: T8, ETS2 (Homo sapiens, UniProt P15036 1-469); conditions: protein: recombinant; tags: N-terminal GST; dsDNA, one strand shown
# T8 sequence: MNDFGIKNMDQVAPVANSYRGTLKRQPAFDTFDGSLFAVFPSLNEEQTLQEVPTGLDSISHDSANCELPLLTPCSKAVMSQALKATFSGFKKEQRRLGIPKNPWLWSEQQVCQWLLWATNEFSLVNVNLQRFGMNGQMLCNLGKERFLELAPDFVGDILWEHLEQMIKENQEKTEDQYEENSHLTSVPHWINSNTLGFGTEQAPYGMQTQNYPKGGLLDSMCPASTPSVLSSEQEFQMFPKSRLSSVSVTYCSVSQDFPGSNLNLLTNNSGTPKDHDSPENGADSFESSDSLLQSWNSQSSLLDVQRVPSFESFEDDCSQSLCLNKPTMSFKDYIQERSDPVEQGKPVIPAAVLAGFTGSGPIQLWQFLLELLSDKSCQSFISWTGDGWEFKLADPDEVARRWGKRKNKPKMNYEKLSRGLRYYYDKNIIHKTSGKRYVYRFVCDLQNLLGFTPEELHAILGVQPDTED
# Summary of the method: as §1
# [14] = biological target: T9, SPDEF (Homo sapiens, UniProt O95238 1-335); conditions: protein: recombinant; tags: N-terminal GST; dsDNA, one strand shown
# T9 sequence: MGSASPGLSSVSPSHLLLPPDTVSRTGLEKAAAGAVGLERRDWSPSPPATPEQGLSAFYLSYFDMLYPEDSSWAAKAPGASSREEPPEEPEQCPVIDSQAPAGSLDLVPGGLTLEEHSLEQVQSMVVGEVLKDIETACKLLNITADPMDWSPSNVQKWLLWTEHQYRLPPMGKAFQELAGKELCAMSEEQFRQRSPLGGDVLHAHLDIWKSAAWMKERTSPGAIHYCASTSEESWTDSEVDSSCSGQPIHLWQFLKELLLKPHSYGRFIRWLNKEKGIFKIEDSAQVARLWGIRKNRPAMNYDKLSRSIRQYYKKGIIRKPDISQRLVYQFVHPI
# Summary of the method: as §1
# [15] = biological target: T10, ETV7 (Homo sapiens, UniProt Q9Y603 1-341); conditions: protein: recombinant; tags: N-terminal GST; dsDNA, one strand shown
# T10 sequence: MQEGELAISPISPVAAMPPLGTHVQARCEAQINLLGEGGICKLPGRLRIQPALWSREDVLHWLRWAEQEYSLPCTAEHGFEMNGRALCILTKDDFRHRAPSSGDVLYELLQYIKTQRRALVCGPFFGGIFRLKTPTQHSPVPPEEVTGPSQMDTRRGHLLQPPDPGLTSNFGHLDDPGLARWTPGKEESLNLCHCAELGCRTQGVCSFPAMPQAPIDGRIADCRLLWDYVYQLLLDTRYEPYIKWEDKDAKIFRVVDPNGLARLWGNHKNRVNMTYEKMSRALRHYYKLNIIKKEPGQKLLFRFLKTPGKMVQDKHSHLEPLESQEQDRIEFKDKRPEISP
# Summary of the method: as §1
# [16] = biological target: T11, ELF5 (Homo sapiens, UniProt Q9UKW6-2 1-255); conditions: protein: recombinant; tags: N-terminal GST; dsDNA, one strand shown
# T11 sequence: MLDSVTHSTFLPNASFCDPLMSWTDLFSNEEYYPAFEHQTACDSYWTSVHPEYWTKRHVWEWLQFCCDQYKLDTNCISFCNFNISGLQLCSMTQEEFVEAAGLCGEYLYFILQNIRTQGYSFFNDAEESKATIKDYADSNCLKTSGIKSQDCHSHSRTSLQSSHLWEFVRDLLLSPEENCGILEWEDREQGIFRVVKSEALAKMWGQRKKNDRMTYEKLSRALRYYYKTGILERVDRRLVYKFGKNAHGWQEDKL
# Summary of the method: as §1
# [17] = biological target: T12, ETV3 (Homo sapiens, UniProt P41162-2 1-143); conditions: protein: recombinant; tags: N-terminal GST; dsDNA, one strand shown
# T12 sequence: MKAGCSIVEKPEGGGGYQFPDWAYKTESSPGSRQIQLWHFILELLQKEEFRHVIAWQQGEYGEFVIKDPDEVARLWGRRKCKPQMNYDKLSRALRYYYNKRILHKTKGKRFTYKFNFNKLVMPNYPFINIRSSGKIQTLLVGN
# Summary of the method: as §1
# [18] = biological target: ETV6 (Homo sapiens, UniProt P41212 1-452); conditions: protein: recombinant; tags: N-terminal GST; dsDNA, one strand shown
# ETV6, sequence (P41212 whole entry): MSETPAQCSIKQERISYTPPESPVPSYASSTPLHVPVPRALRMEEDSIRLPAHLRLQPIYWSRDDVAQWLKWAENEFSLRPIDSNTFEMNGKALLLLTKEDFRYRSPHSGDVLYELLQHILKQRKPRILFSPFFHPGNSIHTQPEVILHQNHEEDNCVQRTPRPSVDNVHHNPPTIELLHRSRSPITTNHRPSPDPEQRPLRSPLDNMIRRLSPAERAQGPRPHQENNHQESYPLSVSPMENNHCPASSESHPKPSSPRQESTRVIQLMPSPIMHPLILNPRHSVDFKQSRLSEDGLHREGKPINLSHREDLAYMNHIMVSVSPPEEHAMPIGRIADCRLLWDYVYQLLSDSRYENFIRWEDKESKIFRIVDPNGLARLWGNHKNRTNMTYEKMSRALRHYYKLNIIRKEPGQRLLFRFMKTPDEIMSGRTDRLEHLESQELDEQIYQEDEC
# Summary of the method: as §1
sequence,measurement,setting,value
TTCACC,binding signal,[1],"1.39 fold enrichment (6-mer frequency, TF over GST control)"
same,binding signal,[2],"1.33 fold enrichment (6-mer frequency, TF over GST control)"
same,binding signal,[3],"1.14 fold enrichment (6-mer frequency, TF over GST control)"
same,binding signal,[4],"1.34 fold enrichment (6-mer frequency, TF over GST control)"
same,binding signal,[5],"1.44 fold enrichment (6-mer frequency, TF over GST control)"
same,binding signal,[6],"1.36 fold enrichment (6-mer frequency, TF over GST control)"
same,binding signal,[7],"1.36 fold enrichment (6-mer frequency, TF over GST control)"
same,binding signal,[8],"1.57 fold enrichment (6-mer frequency, TF over GST control)"
same,binding signal,[9],"1.17 fold enrichment (6-mer frequency, TF over GST control)"
same,binding signal,[10],"1.4 fold enrichment (6-mer frequency, TF over GST control)"
same,binding signal,[11],"1.41 fold enrichment (6-mer frequency, TF over GST control)"
same,binding signal,[12],"1.32 fold enrichment (6-mer frequency, TF over GST control)"
same,binding signal,[13],"1.35 fold enrichment (6-mer frequency, TF over GST control)"
same,binding signal,[14],"1.32 fold enrichment (6-mer frequency, TF over GST control)"
same,binding signal,[15],"1.3 fold enrichment (6-mer frequency, TF over GST control)"
same,binding signal,[16],"1.32 fold enrichment (6-mer frequency, TF over GST control)"
same,binding signal,[17],"1.48 fold enrichment (6-mer frequency, TF over GST control)"
same,binding signal,[18],"1.35 fold enrichment (6-mer frequency, TF over GST control)"

# Reference: article PMC7862700, “An all-to-all approach to the identification of sequence-specific readers for epigenetic DNA modifications on cytosine”
